Screens (PubChem)
S1P1 ag: S1P1 (human) receptor agonism | activation, % at 4.5 µM | S1P1 agonist cell-based reporter assay | AID 1044 | P21453 | actives 1.5% (n = 16,000); in the data active means activation above about 80%
Target sequence (P21453 whole entry, looked up): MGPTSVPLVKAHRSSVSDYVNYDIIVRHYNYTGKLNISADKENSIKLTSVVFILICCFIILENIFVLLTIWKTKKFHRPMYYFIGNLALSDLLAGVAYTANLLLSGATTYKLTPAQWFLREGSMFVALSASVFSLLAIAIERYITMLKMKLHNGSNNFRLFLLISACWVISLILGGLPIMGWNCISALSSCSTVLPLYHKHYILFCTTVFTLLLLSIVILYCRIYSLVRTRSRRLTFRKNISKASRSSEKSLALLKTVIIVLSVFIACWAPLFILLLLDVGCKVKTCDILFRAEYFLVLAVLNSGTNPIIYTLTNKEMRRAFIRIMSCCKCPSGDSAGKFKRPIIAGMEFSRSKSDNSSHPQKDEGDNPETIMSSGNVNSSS
PME-1 Maybr inh: inhibitors of human PME-1 in Maybridge library. actives 0.5% (n = 16,000). recombinant PME-1, FP-Rh probe fluorescence polarization. inhibition, % at 9 µM. AID 2291. Q9Y570; in the data active means inhibition above about 30%
NOTCH agonist: NOTCH pathway agonism | NOTCH signaling luciferase reporter cells, luminescence | activation, % at 2.5 µM | actives 0.4% (n = 15,000) | AID 434982; in the data active means activation above about 2.2%
rat GALR2 ag: GALR2 (rat) receptor agonism; activation, % at 10 µM; actives 0.5% (n = 16,000); O08726; cell-based GALR2 agonist screen; AID 833; in the data active means activation above about 15%
Nox1 inh: human Nox1 inhibition; Q9Y5S8; HT29 cells, luminol chemiluminescence ROS; inhibition, % at 6.7 µM; actives 0.81% (n = 16,000); AID 1792
luminol inh ctr: counter-screen for Nox1 inhibitors: inhibitors of luminol chemiluminescence | HRP/luminol/H2O2 chemiluminescence counterscreen | actives 0.4% (n = 16,000) | inhibition, % at 6.7 µM; further: reference of the scale not given here
The depositor's hits bear a star; . = not tested or not shown. A selection: hits, their analogues and other compounds. The true share with any hit is near 3.8%. Unless noted, no stated cut-off is given here; in the data, active means inhibition above about 75%; inactive means the rest.

SMILES	S1P1 ag	PME-1 Maybr inh	NOTCH agonist	rat GALR2 ag	Nox1 inh	luminol inh ctr
NNC(=S)Nc1ccc(OC(F)(F)F)cc1	-29	-2	2	-9	3	27
FC(F)(F)c1ccc2c(c1)Nc1ccccc1S2	-7	4	.	-11	102*	10
CCOC(=O)C1=C(Nc2ccc(OC(C)=O)cc2)C(=O)N(C(C)(C)C)C1	-11	-2	0	-3	84*	4
COc1ccc(C(=O)N/N=C(/C(=O)O)c2ccccc2)cc1	-11	-1	0	-3	-7	1
COc1cc2c(cc1OC)C(C)N(C(=O)c1sc3ccccc3c1Cl)CC2 (centres undefined)	-6	52*	-6	-4	-21	2
O=C(COc1ccc(Cl)cc1)N1CCN(c2ncc(C(F)(F)F)cc2Cl)CC1	17	8	-1	-6	15	-6
COc1ccc(CCNC(=O)c2ccc3nccnc3c2)cc1OC	-23	4	-1	-4	-27	-1
CC(=O)c1cc([N+](=O)[O-])c(Sc2ccc(Cl)cc2)s1	12	3	-1	-3	-89	4
COc1cc(Sc2ccc(Cl)cc2)ccc1[N+](=O)[O-]	7	0	0	-2	3	-5
O=C1CN(c2ccc(OC(F)(F)F)cc2)C(=O)CN1CC1CC1	3	8	-2	44*	-67	0
COc1cc(C(=O)N2CCCN3C(=O)c4ccccc4C23)cc(OC)c1OC (centres undefined)	-11	6	0	-7	-36	-5
COc1cc2c(cc1OC)CC(=O)OC2	81*	14	-1	-5	-53	3
FC(F)(F)c1ccncc1-c1noc(-c2ccccc2)n1	17	1	0	-5	-9	0
O=C(O)CNC(=O)c1ccc(NC(=O)c2c(F)cccc2F)cc1	-5	0	0	-6	-6	-1
Cc1ccc2c(c1)CCCN2C(=O)CC(=O)N1CCCc2cc(C)ccc21	0	8	0	4	-6	77*
N#C/C(=N\Nc1ccc(OC(F)(F)F)cc1)C(=O)c1ccsc1	107*	4	1	-10	-2	11
CC(=O)Oc1ccc2ccccc2c1-c1c(OC(C)=O)ccc2ccccc12	-20	8	0	-9	3	-3
Cc1ccc(Cn2nc(C(=O)O/N=C(\N)c3ccccc3)cc2C)cc1	100*	-14	0	-9	32	0
O=C(Nc1ccc(N2CCN(c3ncccc3C(F)(F)F)CC2)nc1)Nc1ccc(F)cc1F	19	-6	0	-4	24	0
CC(=O)Oc1ccc(OC(C)=O)c2c1C(=O)c1ccccc1C2=O	17	85*	0	-4	73	14
Cc1cc(C(=O)O/N=C(\N)c2ccc(C(C)(C)C)cc2)no1	90*	6	0	-6	23	-6
O=[N+]([O-])c1cc(C(F)(F)F)cc([N+](=O)[O-])c1N/N=C/c1ccccc1O	14	11	0	-9	22	-1
NC(=O)N/N=C/c1ccc(-c2cc(C(F)(F)F)cc(C(F)(F)F)c2)s1	98*	-1	0	-6	3	-3
Cn1[nH]c2c(c1=O)CSCC2	1	3	0	-7	6	8
CC(=O)c1cc([N+](=O)[O-])c(SCc2ccc(Cl)cc2)s1	61	32*	0	-8	6	-5
SMILES	S1P1 ag	PME-1 Maybr inh	NOTCH agonist	rat GALR2 ag	Nox1 inh	luminol inh ctr
Cn1c(CSc2ccccc2)n[nH]c1=S	-2	-2	0	-6	-9	8
CN1C/C(=C\C=C\c2ccccc2)C(=O)/C(=C/C=C/c2ccccc2)C1	10	1	0	-3	16	-4
COC(=O)c1scc2c(N3CCC(n4cccc4)CC3)cc(C(F)(F)F)nc12	-1	-9	0	4	-28	5
O=[N+]([O-])c1ccc(S(=O)(=O)c2ccc(Cl)cc2)c(Cl)c1	3	7	-1	-9	61	2
Cc1cc(-c2nnc(-c3cccc(C(F)(F)F)c3)o2)no1	80*	1	0	-3	0	-1
Cn1nc(-c2ccccc2)cc1NC(=O)Nc1cccs1	-12	32*	0	-4	-38	26
S=C1NN=C(c2ccccc2)CS1	-3	-1	0	-1	-42	6
Nc1nc(NCc2ccco2)n[nH]1	-8	6	0	-2	94*	90*
COc1c(Cl)cc(Cl)cc1-c1csc(NC(=O)C(Cl)(Cl)Cl)n1	89*	0	0	-8	-4	1
